Measured values published in PubChem BioAssay (Tox21).
Inconclusive results are not listed. Entries that show only a call come without a potency. Activity calls are given as the source filed them. The call rests on the fitted dose curve.

Columns and labels:
[1] = biological target: Acetylcholinesterase (Homo sapiens) (UniProt P22303); assay: Acetylcholinesterase (AChE) small molecule antagonists: colormetric cell-based qHTS assay (AID 1347395); further: nearly all actives have a fitted effect of over 30% in size
Procedure, shortened: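 Endogenous AChE of human neuroblastoma SH-SY5Y cells was measured with an Ellman-type DTNB/acetylthiocholine mix. Compound pretreatment lasted 30 min at 37 C; substrate reaction ran 90 min at 37 C.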

[2] = biological target: Acetylcholinesterase (Homo sapiens) (UniProt P22303); assay: Acetylcholinesterase (AChE) small molecule antagonists: enzyme-based qHTS assay (AID 1347397); settings: Potency: AChE enzyme activity inhibition; outcome: AChE enzyme activity inhibition; further: nearly all actives have a fitted effect of over 55% in size; further: potency means the concentration at half of the fitted maximal effect
Procedure, shortened: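 Absorbance-based detection of thiocholine with DTNB served as the read-out. Recombinant human AChE was exposed to compound for 30 min at RT before a 10 min RT incubation with acetylthiocholine.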

[3] = biological target: Acetylcholinesterase (Homo sapiens) (UniProt P22303); assay: Acetylcholinesterase (AChE) small molecule antagonists: fluorescence cell-based qHTS assay (AID 1347398); settings: Potency: AChE activity; outcome: AChE activity; further: nearly all actives have a fitted effect of over 50% in size
Procedure, shortened: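 Fluorimetric cell-based assay: intact SH-SY5Y cells, 30 min compound preincubation at 37 C, acetylthiocholine substrate with thiol probe Thiolite Green, 40 min RT development, fluorescence 490/520 nm.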

[4] = biological target: Acetylcholinesterase (Homo sapiens) (UniProt P22303); assay: Acetylcholinesterase (AChE) small molecule antagonists: enzyme-based qHTS assay with human liver microsomes (AID 1347399); settings: Potency: qHTS inhibition; outcome: qHTS inhibition; further: nearly all actives have a fitted effect of over 60% in size
Procedure, shortened: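 Recombinant human AChE (50 mU/mL in the enzyme mix) and human liver microsomes (0.25 mg/mL final) were preincubated with compound and NADPH (0.25 mg/mL final) for 30 min at 37 C. Acetylthiocholine/DTNB was then added; thiocholine was read colorimetrically after 10 min at room temperature.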

Acetylcholinesterase (Homo sapiens), sequence (P22303 whole entry, looked up): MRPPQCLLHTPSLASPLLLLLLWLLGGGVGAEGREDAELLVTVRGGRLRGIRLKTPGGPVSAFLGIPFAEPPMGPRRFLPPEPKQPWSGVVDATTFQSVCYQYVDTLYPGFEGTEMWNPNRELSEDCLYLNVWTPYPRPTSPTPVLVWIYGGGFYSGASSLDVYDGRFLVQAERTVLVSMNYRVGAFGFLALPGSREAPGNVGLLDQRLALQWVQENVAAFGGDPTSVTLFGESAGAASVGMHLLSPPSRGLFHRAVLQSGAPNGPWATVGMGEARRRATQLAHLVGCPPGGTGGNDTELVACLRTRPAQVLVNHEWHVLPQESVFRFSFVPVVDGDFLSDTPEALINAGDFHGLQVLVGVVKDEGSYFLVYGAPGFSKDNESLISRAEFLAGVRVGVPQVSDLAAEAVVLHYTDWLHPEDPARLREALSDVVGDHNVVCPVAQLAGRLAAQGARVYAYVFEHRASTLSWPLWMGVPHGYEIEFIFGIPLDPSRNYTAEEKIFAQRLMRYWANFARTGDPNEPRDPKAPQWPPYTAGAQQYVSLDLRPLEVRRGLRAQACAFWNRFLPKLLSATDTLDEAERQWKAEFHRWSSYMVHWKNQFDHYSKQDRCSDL

| SMILES | Potency [1] | Potency [2] | Potency [3] | Potency [4] |
| --- | --- | --- | --- | --- |
| C/C=C/C=C/C=O | inactive | inactive | inactive | inactive |
| C[N+]1(C)CCCC(OC(=O)C(O)(c2ccccc2)c2ccccc2)C1 (centres undefined) | inactive | inactive | inactive | inactive |
| O=C(/C=C/c1ccc(O)c(O)c1)O[C@@H]1C[C@](O)(C(=O)O)C[C@@H](O)[C@H]1O | inactive | inactive | inactive | inactive |
| CCCCC/C=C\CCC=O | inactive | inactive | inactive | inactive |
| CCOC(=O)C(=O)c1csc(NC=O)n1 | inactive | inactive | inactive | inactive |
| CC(C)(O)Cc1ccccc1 | inactive | inactive | inactive | inactive |
| C#C[C@]1(OC(C)=O)CC[C@H]2[C@@H]3CCC4=C[C@@H](OC(C)=O)CC[C@@H]4[C@H]3CC[C@@]21C | inactive | inactive | inactive | inactive |
| CC(C)(C)C(=O)O | inactive | inactive | inactive | inactive |
| O=C1NC(=O)c2cc([N+](=O)[O-])ccc21 | inactive | inactive | inactive | inactive |
| C[C@H]1c2cccc(O)c2C(O)=C2C(=O)[C@]3(O)C(O)=C(C(N)=O)C(=O)[C@@H](N(C)C)[C@@H]3[C@@H](O)[C@@H]21 | inactive | inactive | inactive | inactive |
| N#Cc1ccc(C(c2ccc(C#N)cc2)n2cncn2)cc1 | inactive | inactive | inactive | inactive |
| C=CCn1cc[n+](C)c1 | inactive | inactive | inactive | inactive |
| COC(=O)CCCCCCCCC(=O)OC | inactive | inactive | inactive | inactive |
| CCOC(=O)[C@H](CCc1ccccc1)N[C@H]1CS[C@H](c2cccs2)CN(CC(=O)O)C1=O | inactive | inactive | inactive | inactive |
| Cc1ccc(Nc2ccc(O)c3c2C(=O)c2ccccc2C3=O)cc1 | inactive | inactive | inactive | inactive |
| CC1CCCO1 (centres undefined) | inactive | inactive | inactive | inactive |
| C=COCCCC | inactive | inactive | inactive | inactive |
| CC(C)(C)c1ccc(C=O)cc1 | inactive | inactive | inactive | inactive |
| CCCCCCCCCCCCCOP(=O)(O)O | inactive | inactive | inactive | inactive |
| O=C(O)Cc1sc(-c2ccccc2)nc1-c1ccc(Cl)cc1 | inactive | inactive | inactive | inactive |
| CC(C)(C)OC(=O)c1ccccc1C(=O)O | inactive | inactive | inactive | inactive |

| SMILES | Potency [1] | Potency [2] | Potency [3] | Potency [4] |
| --- | --- | --- | --- | --- |
| C=C(C)C(=O)OC | inactive | inactive | inactive | inactive |
| CCCCCCCC/C=C\CCCCCCCC(=O)N(C)CC(=O)O | inactive | 63.3 µM (active) | inactive | inactive |
| [O-][n+]1ccc(Cl)cc1 | inactive | inactive | inactive | inactive |
| COc1ccc2cc(CCC(C)=O)ccc2c1 | inactive | inactive | inactive | inactive |
| CC(=O)OCC(=O)[C@@]1(O)[C@H](OC(C)=O)C[C@H]2[C@@H]3CCC4=CC(=O)C=C[C@]4(C)[C@@]3(F)[C@@H](O)C[C@@]21C | inactive | inactive | inactive | inactive |
| CC12CCC(C(=O)C1=O)C2(C)C (centres undefined) | inactive | inactive | inactive | inactive |
| CC(=O)Nc1ccc(S(=O)(=O)Cl)cc1 | inactive | inactive | inactive | inactive |
| COc1ccc(OC)c(Cl)c1 | inactive | inactive | inactive | inactive |
| C/C=C/C=C/COC(=O)C(C)C | inactive | inactive | inactive | inactive |
| CC1=C(O)C(=O)C(C)O1 (centres undefined) | inactive | inactive | inactive | inactive |
| CC(C)C1CCC(O)CC1 (centres undefined) | inactive | inactive | inactive | inactive |
| COC(=O)CCC(=O)O | inactive | inactive | inactive | inactive |
| COC(=O)c1cc(C(=O)OC)cc(S(=O)(=O)O)c1 | inactive | inactive | inactive | inactive |
| O=C(OCc1ccccc1)C(=O)OCc1ccccc1 | inactive | inactive | inactive | inactive |
| CCCC(=O)OCC | inactive | inactive | inactive | inactive |
| CCCCCCCCCOC(C)=O | inactive | inactive | inactive | inactive |
| Cc1cccc(N(C)C)c1 | inactive | inactive | inactive | inactive |
| CN(C)c1ccc(SC#N)cc1 | inactive | inactive | inactive | inactive |
| CC(C)COC(=O)COc1cc(Cl)c(Cl)cc1Cl | inactive | inactive | inactive | inactive |
| CCC(=O)O[C@]1(C(=O)COC)[C@@H](C)C[C@H]2[C@@H]3CCC4=CC(=O)C=C[C@]4(C)C3(F)[C@@H](O)C[C@@]21C (some centres undefined) | inactive | inactive | inactive | inactive |
